What follows are compounds tested on Plasmodium falciparum NF54 (assay: growth inhibition relative to untreated control; higher = more inhibition). Conditions: 5 µM; minimal medium (MM); 72 h.
Summary of the method: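 Two media were used: minimal RPMI, and minimal RPMI carrying the chorismate end-products folate, pABA, pHBA, tyrosine, phenylalanine and tryptophan at 2.2 μM, 7.3 μM, 7.3 μM, 111 μM and 90 μM for the first five. In these media, P. falciparum NF54 ring stages (1% hematocrit, 1% parasitemia, 100 μL/well) were exposed in dark 96-well half-area plates to a single 5 μM or 1 μM test-compound dose for 72 h at 37 °C. Growth inhibition was then assessed with SYBR Green against untreated wells, subtracting background from uninfected erythrocytes.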
`CCNC(=O)C(C)Nc1nc(-c2cccnc2)nc2sc(C)c(C)c12` (stereo not drawn) was tested, and the growth inhibition was 31.6%. `CCC(C)NC(=O)c1ccc(NC(=O)C2(c3ccccc3)CCCC2)cc1` (stereo not drawn) showed a growth inhibition of 65.4%. With `O=C(NCCc1ccccc1)c1cc(-c2cccnc2)cnc1NCC1CC1` the growth inhibition was 47%. `Cc1ccc2cc(C3NC(=O)c4ccccc4N3)c(Cl)nc2c1` (stereo not drawn) was tested, and the growth inhibition was 88.5%. With `COc1ccc(-c2nc(-c3cccc(NC(=O)Cc4ccc(F)cc4)c3)no2)cc1OC` the growth inhibition was 80.9%. `Brc1c(-c2ccc3c(c2)OCO3)nc2ncccn12` was tested, and the growth inhibition was < 0%. For `CNC(=O)C1Cc2ccccc2N1C(=O)Cc1ccc(F)cc1` (stereo not drawn), the growth inhibition was < 0%. With `CCCn1nnc(NC(=O)COc2ccc(C3CCCCC3)cc2)n1` the growth inhibition was < 0%. With `Brc1cncc(-c2cc(NCCCn3ccnc3)nc(-c3ccccc3)n2)c1` the growth inhibition was 90.1%. `COc1ccc(S(=O)(=O)Nc2ccc(CN3CCN(C(=O)c4cccc(C#N)c4)CC3)cc2)cc1` showed a growth inhibition of 13.7%. With `NCCC(O)C(=O)N[C@@H]1C[C@H](N)[C@@H](OC2O[C@H](CN)[C@@H](O)[C@H](O)[C@H]2O)[C@H](O)C1OC1O[C@H](CO)[C@@H](O)[C@H](N)[C@H]1O` (stereo partly drawn) the growth inhibition was < 0%. Work on `CC(C)n1ncc2c(C(=O)NCC(c3cccs3)N3CCOCC3)cc(-c3ccccc3)nc21` (stereo not drawn) yielded a growth inhibition of 14.2%. In the case of `CCCS(=O)(=O)N1CCC(CO)(Cc2ccccc2C(F)(F)F)CC1`, the growth inhibition is reported as 87.9%. `C[C@]1(COc2ccc(N3CCC(Oc4ccc(OC(F)(F)F)cc4)CC3)cc2)Cn2cc([N+](=O)[O-])nc2O1` showed a growth inhibition of 9.3%. `COc1cc(CN2CCC3(C=Cc4ccccc43)CC2)cc2c1OCO2` showed a growth inhibition of 8.3%. `Cc1cc(NCC(C)C)c2[nH]nc(-c3ccccc3)c2n1` showed a growth inhibition of 87.9%. `CC(C)C(Oc1cccc2ccccc12)C(=O)O` (stereo not drawn) gave a growth inhibition of 0.0991%. `CC(=O)NC[C@@H]1CN(c2ccc(N3CCOCC3)c(F)c2)C(=O)O1` was tested, and the growth inhibition was < 0%. Work on `O=C(NCCN1CCCC1)c1cc(NCCCCN2CCC(F)(F)CC2)nc2ccc(Cl)cc12` yielded a growth inhibition of 96.9%. For `Cc1ccc2[nH]c3c(NCCN(C)C)ncnc3c2c1`, the growth inhibition was 95.7%. `Cc1ccc2oc(-c3cc(NC(=O)Cc4ccccc4)ccc3Cl)nc2c1` was tested, and the growth inhibition was < 0%. Work on `CC(C)(C(=O)Nc1ccc(F)cc1)n1cc(-c2ccccc2F)cn1` yielded a growth inhibition of 15.7%. Work on `COc1cncc(-c2cncc(N3CCN(c4ccncc4)CC3)n2)c1` yielded a growth inhibition of 89.1%. In the case of `O=C(Cn1ccnc1[N+](=O)[O-])NCc1ccccc1`, the growth inhibition is reported as < 0%. For `CCc1nc2ccc(C(=O)NCc3ccc4c(c3)OCO4)cn2c1N(C)Cc1cccs1`, the growth inhibition was < 0%. Compound `CCCn1c(NC(=O)c2ccc3ccccc3n2)nc2ccccc21` has a growth inhibition of 85%. In the case of `COCC(C)NC(=O)CSc1ncnc2sc(-c3ccccc3)cc12` (stereo not drawn), the growth inhibition is reported as < 0%. `CNc1snc(C)c1C(=O)NCCOc1ccc(OC)cc1` gave a growth inhibition of 34.9%. Work on `CC(C)(C)OC(=O)N1CCN(c2cc(-c3ccc(Oc4ccccc4)cc3)n[nH]2)CC1` yielded a growth inhibition of 16.8%. With `O=C(CN1CCOCC1)Nc1ccc2ncnc(Nc3ccc(OCc4cccc(F)c4)c(Cl)c3)c2c1` the growth inhibition was 91.9%. For `Cc1ccc(-c2nc(CN(Cc3ccccn3)C(C)C)cs2)o1`, the growth inhibition was 49.2%. `CC(C)(C)CN1C(=O)C(c2ccccc2)(c2ccccc2)N=C1N` showed a growth inhibition of 34.9%. Work on `CCC(Sc1nc2ccccc2o1)C(=O)Nc1nnc(C)s1` (stereo not drawn) yielded a growth inhibition of 0.009%. `O=C(c1cc2ccccc2o1)N1CCN(Cc2ccc3c(c2)OCO3)CC1` was tested, and the growth inhibition was < 0%. In the case of `Cc1cc(O)nc(-n2nc(C)cc2C)n1`, the growth inhibition is reported as < 0%. With `COC(=O)c1ccc(F)cc1NS(=O)(=O)c1cccc(-c2cnn(Cc3ccccc3)c2)c1` the growth inhibition was < 0%. For `Cc1nn2c(O)c3c(nc2c1-c1ccc(F)cc1)CCCC3`, the growth inhibition was 24.6%. `CC(C)C(NC(=O)Cc1cccc2ccccc12)C(=O)Nc1cccc(C#N)c1` (stereo not drawn) gave a growth inhibition of 91%.
